Data reported in the supplement of paper PMC6135742.
Structures can show the parent of a compound that is named as a salt. ± gives the standard deviation of the averaged measurements. In all, about 2,600 compounds were measured (“MBP+ mature oligodendrocyte number relative to DMSO vehicle control”: median about -0.34, highest 2% from about 13 on). For the sample, the highest values were picked, then their nearest neighbours and some compounds at random.

Tested on: jimpy (Plp1 jimpy) mouse iPSC-derived oligodendrocyte progenitor cells
Assay: MBP+ mature oligodendrocyte number relative to DMSO vehicle control (SDs above negative control mean); higher = more surviving jimpy oligodendrocytes (rescue)
Details: 10 µM; 3 days
Protocol: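 Primary phenotypic screen of >3,000 bioactive compounds (Selleck L1700 and Sigma LO1280 libraries) at a single dose of 10 µM. Compounds were added to jimpy (Plp1 mutant) mouse iPSC-derived OPCs at the start of thyroid hormone-induced oligodendrocyte differentiation, one well per compound in 384-well plates. After 3 days cells were stained for MBP, Sox10 and DAPI and imaged with an Operetta system. MBP+ oligodendrocyte number and total cell number were expressed as the number of SDs above the mean of the DMSO negative control on the same plate (n=16 control wells per plate). Hits were defined as >=4 SD for oligodendrocytes and >=2 SD for total cells.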

Compound | MBP+ mature oligodendrocyte number
NCCCCCNCC12CC3CC(CC(C3)C1)C2 [IEM 1754 dihydrobroMide] | -4.82
O=C1NCC2(CCN(CCc3ccccc3)CC2)O1 [Fenspiride HCl] | 21.6
O=C1NCN(c2ccccc2)C12CCN(CCCC(c1ccc(F)cc1)c1ccc(F)cc1)CC2 [Fluspirilene] | -4.41
O=C1NCC2(CCN(CCc3ccccc3)CC2)O1 [Fenspiride hydrochloride] | 10.5
O=C(O)P(=O)(O)O [Foscarnet Sodium] | -1.56
CC(=O)OC[C@H]1O[C@@H]([S-])[C@H](OC(C)=O)[C@@H](OC(C)=O)[C@@H]1OC(C)=O.CCP(CC)CC.[Au+] [Auranofin] | < -3.85
C[C@]12C=CC(=O)C=C1CC[C@@H]1[C@@H]2[C@@H](O)C[C@@]2(C)[C@H]1CC[C@]2(O)C(=O)CO [Prednisolone] | 7.54
CC1(C)O[C@@H]2C[C@H]3[C@@H]4CCC5=CC(=O)C=C[C@]5(C)[C@H]4[C@@H](O)C[C@]3(C)[C@]2(C(=O)CO)O1 [Desonide] | 9.44
CCCC1O[C@@H]2C[C@H]3[C@@H]4CCC5=CC(=O)C=C[C@]5(C)[C@H]4[C@@H](O)C[C@]3(C)[C@]2(C(=O)CO)O1 (some centres undefined) [Budesonide] | 13.4 ± 10
Nc1ccccc1NC(=O)c1ccc(CNc2nccc(-c3cccnc3)n2)cc1 [Mocetinostat (MGCD0103)] | < -6.7
CC(O)C(O)[C@H]1CNc2nc(N)[nH]c(=O)c2N1 (stereo partly drawn) [(6R)-5,6,7,8-Tetrahydro-L-biopterin hydrochloride] | -1.5
CCCn1c(=O)c2c(ncn2C)n(CCC)c1=O [1,3-Dipropyl-7-methylxanthine] | 0.502
CO/N=C(\C(=O)N[C@@H]1C(=O)N2C(C(=O)O)=C(Cn3ccc(=N)n3CCO)CS[C@H]12)c1csc(N)n1 [Cefoselis Sulfate] | 0.982
CC(C)[C@H](NC(=O)c1ccc2ccccc2n1)C(=O)N[C@@H](CC(=O)O)C(=O)COc1c(F)cccc1F | 24.8
C[C@H](NC(=O)C(=O)Nc1ccccc1C(C)(C)C)C(=O)N[C@@H](CC(=O)O)C(=O)COc1c(F)c(F)cc(F)c1F [Emricasan] | 10.3
CC(C)C[C@H](NC(=O)[C@@H](NC(=O)c1cccc(-c2ccccc2)n1)[C@@H](C)O)B(O)O | < -6.7
NC[C@@H]1O[C@H](c2ccccc2)Cc2c1ccc(O)c2O | -0.675
NC(N)=NC(N)=Nc1ccccc1 [1-Phenylbiguanide] | 0.289
CC[C@H](/C=C/[C@@H](C)[C@H]1CC[C@H]2[C@@H]3CC=C4C[C@@H](O)CC[C@]4(C)[C@H]3CC[C@]12C)C(C)C [Stigmasterol] | -1.84
C[C@]12CC[C@H](O)CC1=CC[C@@H]1[C@@H]2CC[C@]2(C)C(n3cnc4ccccc43)=CC[C@@H]12 [Galeterone] | 16.8
CC(=O)[C@H]1CC[C@H]2[C@@H]3CC=C4C[C@@H](O)CC[C@]4(C)[C@H]3CC[C@]12C [Pregnenolone] | -3.89
CC(C)C[C@H](NP(=O)(O)O[C@H]1O[C@H](C)[C@@H](O)[C@H](O)[C@@H]1O)C(=O)N[C@@H](Cc1c[nH]c2ccccc12)C(=O)O [Phosphoramidon disodium] | -0.211
CN(N=O)C(=O)NC1C(O)OC(CO)C(O)C1O (centres undefined) [Streptozotocin (STZ)] | 0.109
CN(C)C1CCN(C(=O)c2ccc(NC(=O)Nc3ccc(-c4nc(N5CCOCC5)nc(N5CCOCC5)n4)cc3)cc2)CC1 | < -6.01
CC(C)(N)c1ncc(-c2ccc(OC(F)(F)F)cc2)[nH]1 | -1.43

Compound | MBP+ mature oligodendrocyte number
O=C(NC(NC(=S)Nc1ccc(F)c([N+](=O)[O-])c1)C(Cl)(Cl)Cl)C(c1ccccc1)c1ccccc1 (centres undefined) | -5.76
CCN(CC)Cc1ccc(C(=O)N(CCc2ccccc2OC)[C@@H]2CCNC2)cc1 | -3.89
CCCC(CCC)C(=O)O[C@H]1C[C@H]2CC[C@@H](C1)[N+]2(C)C [Anisotropine methyl bromide] | 32.5
CC(C)[N+]1(C)[C@@H]2CC[C@H]1C[C@@H](OC(=O)C(CO)c1ccccc1)C2 (some centres undefined) [Ipratropium Bromide] | 0.883
CCCC(CCC)C(=O)O [Valproic acid sodium salt (Sodium valproate)] | 0.72
CCCC(CCC)C(=O)O [Valproic acid sodium] | 0.147
CC(C)[N+]1(C)[C@@H]2CC[C@H]1C[C@@H](OC(=O)C(CO)c1ccccc1)C2 (some centres undefined) [Ipratropium bromide] | -0.439
CCCC(CCC)C(=O)O [Divalproex Sodium] | 2.05
Nc1cc(C(F)(F)F)c(-c2cc(N3CCOCC3)nc(N3CCOCC3)n2)cn1 [BKM120 (NVP-BKM120, Buparlisib)] | -4.7
Clc1ccc(N2CCN(Cc3cc4ccccn4n3)CC2)cc1 | 0.61
CCCCS(=N)(=O)CCC(N)C(=O)O (racemic) [DL-Buthionine-[S,R]-sulfoximine] | -0.472
COc1ccc(CCN(C)CCCC(C#N)(c2ccc(OC)c(OC)c2)C(C)C)cc1OC (racemic) [(±)-Verapamil hydrochloride] | -2.6
CC(C(=O)O)c1ccc(-c2ccccc2)c(F)c1 (centres undefined) [Flurbiprofen] | -0.0169
C/C(O)=C(\C#N)C(=O)Nc1ccc(C(F)(F)F)cc1 [Teriflunomide] | 0.913
CC(C)C[C@H](C(=O)O)c1cc(-c2ccc(C(F)(F)F)cc2)cc(-c2ccc(C(F)(F)F)cc2)c1 | 25.5
C=CC(=O)N1CCC[C@@H](n2nc(-c3ccc(Oc4ccccc4)cc3)c3c(N)ncnc32)C1 | 0.104
Cc1ccc(C(=O)N(CCCN)[C@@H](c2oc3cc(Cl)ccc3c(=O)c2Cc2ccccc2)C(C)C)cc1 | < -4.81
c1ccc(CN2CCC3(CCCc4ccccc43)CC2)cc1 [L-687,384 hydrochloride] | 0.735
Cc1nn(-c2ccccc2)c(C)c1C=NN1CCN(Cc2ccccc2)CC1 | 14.2 ± 1.6
Cc1cccc(CN2CCN(C(c3ccccc3)c3ccc(Cl)cc3)CC2)c1 (centres undefined) [Meclizine 2HCl] | -4.88
Nc1n[n+]([O-])c2ccccc2[n+]1[O-] [Tirapazamine] | -2.44
O=c1sn(-c2cccc3ccccc23)c(=O)n1Cc1ccccc1 [Tideglusib] | -0.769
NNC(=O)CSc1nc2scc(-c3ccccc3)c2c(=O)n1-c1ccccc1 | -0.637
OC(CCN1CCCCC1)(c1ccccc1)C1CC2C=CC1C2 (centres undefined) [Biperiden hydrochloride] | 2.59
OC(CCN1CCCCC1)(c1ccccc1)C1CCCCC1 (centres undefined) [Trihexyphenidyl hydrochloride] | -0.104

Compound | MBP+ mature oligodendrocyte number
OC(CCN1CCCCC1)(c1ccccc1)C1CC2C=CC1C2 (centres undefined) [Biperiden HCl] | 13.7
O=c1cc(-c2cccc3c2Sc2ccccc2S3)oc(N2CCOCC2)c1 | -3.99
C[N+]1(C)CCC(OC(=O)C(c2ccccc2)c2ccccc2)CC1 [4-DAMP methiodide] | 2.86
C[N+]1(C)CCC(=C(c2ccccc2)c2ccccc2)CC1 [Diphemanil Methylsulfate] | 19.2
O=C(O)c1ccccc1 [Benzoic Acid] | 0.66
C[N+]1(C)CCC(OC(=O)C(c2ccccc2)c2ccccc2)CC1 | 0.467
C=C1/C(=C\C=C2/CCC[C@]3(C)[C@@H]([C@H](C)/C=C/[C@H](C)C(C)C)CC[C@@H]23)C[C@@H](O)C[C@@H]1O [Doxercalciferol] | 8.14
C=C1CC[C@H](O)C/C1=C/C=C1\CCC[C@]2(C)[C@@H]([C@H](C)CCCC(C)C)CC[C@@H]12 [Vitamin D3] | 5.56
C=C1CC[C@H](O)C/C1=C/C=C1\CCC[C@]2(C)[C@@H]([C@H](C)/C=C/[C@H](C)C(C)C)CC[C@@H]12 [Vitamin D2] | 21.5
CCCCCCCCCCCCCCSCC(=O)O [Tetradecylthioacetic acid] | 0.00298
CCCCC[C@H](O)/C=C/[C@H]1[C@H](O)CC(=O)[C@@H]1CCCCCCC(=O)O [Alprostadil] | 0.793
CCCCC(F)(F)[C@@]1(O)CC[C@H]2[C@@H](CC(=O)[C@@H]2CCCCCCC(=O)O)O1 [Lubiprostone] | 25.2
Cc1cnc(-c2cc(N3CCN(C(=O)CCS(C)(=O)=O)CC3)ncc2Cl)c(C)c1 | 0.184
CC(C(O)c1ccc(O)cc1)N1CCC(Cc2ccccc2)CC1 (centres undefined) [Ifenprodil tartrate] | 8.03
CC(NCCc1ccc(O)cc1)C(O)c1ccc(O)cc1 (centres undefined) [Ritodrine hydrochloride] | 1.15
CC(C)(C)c1ccc(C(O)CCCN2CCC(C(O)(c3ccccc3)c3ccccc3)CC2)cc1 (centres undefined) [Terfenadine] | < -3.85
CC(C)(C(=O)O)c1ccc(C(O)CCCN2CCC(C(O)(c3ccccc3)c3ccccc3)CC2)cc1 (centres undefined) [Fexofenadine hydrochloride] | 0.659
CC(NCCc1ccc(O)cc1)C(O)c1ccc(O)cc1 (centres undefined) [Ritodrine HCl] | -0.164
CC(C(O)c1ccc(O)cc1)N1CCC(Cc2ccccc2)CC1 (centres undefined) [Ifenprodil Tartrate] | 20.3
CC(C)(C(=O)O)c1ccc(C(O)CCCN2CCC(C(O)(c3ccccc3)c3ccccc3)CC2)cc1 (centres undefined) [Fexofenadine HCl] | 1.53
C[C@H](N[C@@H](CCc1ccccc1)C(=O)O)C(=O)N1CCC[C@H]1C(=O)O [Enalaprilat dihydrate] | 0.574
C[C@H](N[C@@H](CCc1ccccc1)C(=O)O)C(=O)N1CCC[C@H]1C(=O)O [Enalaprilat Dihydrate] | -0.467
C[C@@H](CN1CCC(Cc2ccccc2)CC1)[C@@H](O)c1ccc(O)cc1 [Ro 25-6981 hydrochloride] | 14.6
CC(=Cc1ccc(C(=O)O)cc1)c1ccc2c(c1)C(C)(C)CCC2(C)C | 0.539
